Experimental findings from PubChem BioAssay (NCATS) are described below.

In assay [1] the target is Methanococcus maripaludis chaperonin (MmCpn) (UniProt Q6LX38). Nature of the assay: High-Throughput Screening for Modulators of Cytosolic Chaperonin Activity: MmCpn Primary Screen (AID 488978).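 Also: 50 nM MmCpn enzyme hydrolysing 30 µM ATP at 37 °C; 0% is about no effect.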 The method, boiled down: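 MmCpn (50 nM final) was preincubated with compound 5 min at RT, then 30 uM ATP (final) was added and the reaction ran 10 min at 37C. ADP produced was detected by Transcreener HTRF (ex 320 nm; em 590/665 nm).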
Sequence of Methanococcus maripaludis chaperonin (MmCpn) (Q6LX38 1-543): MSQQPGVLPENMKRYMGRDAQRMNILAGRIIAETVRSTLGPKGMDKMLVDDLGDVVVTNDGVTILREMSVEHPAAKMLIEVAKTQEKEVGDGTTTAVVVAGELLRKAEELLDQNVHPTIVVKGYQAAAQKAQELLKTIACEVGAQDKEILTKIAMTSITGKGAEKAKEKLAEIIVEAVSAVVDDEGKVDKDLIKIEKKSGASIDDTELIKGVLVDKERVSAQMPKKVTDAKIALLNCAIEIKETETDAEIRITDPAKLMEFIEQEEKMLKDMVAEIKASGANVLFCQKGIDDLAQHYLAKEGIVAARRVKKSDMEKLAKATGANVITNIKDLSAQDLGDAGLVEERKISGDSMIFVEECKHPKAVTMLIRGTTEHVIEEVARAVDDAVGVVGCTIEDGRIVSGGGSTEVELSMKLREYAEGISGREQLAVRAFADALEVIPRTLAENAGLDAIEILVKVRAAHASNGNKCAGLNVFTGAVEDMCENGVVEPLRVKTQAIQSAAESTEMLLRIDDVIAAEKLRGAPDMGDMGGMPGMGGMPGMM

In assay [2] the target is D(1A) dopamine receptor (Homo sapiens) (UniProt P21728). Nature of the assay: HTS Assay for Allosteric Agonists of the Human D1 Dopamine Receptor: Primary Screen for Agonists (AID 488981). Also: potency is read from the fitted curve at half-maximal effect. As to activation: 0% is about no effect. The method, boiled down: (§1)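 Calcium flux in an inducible, force-coupled HEK293 Trex D1 line (overnight at 30 C): agonist mode is the 180 s kinetic read after compound; potentiator mode is the following 180 s read after dopamine at EC20.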
Sequence of D(1A) dopamine receptor (Homo sapiens) (P21728 whole entry, looked up): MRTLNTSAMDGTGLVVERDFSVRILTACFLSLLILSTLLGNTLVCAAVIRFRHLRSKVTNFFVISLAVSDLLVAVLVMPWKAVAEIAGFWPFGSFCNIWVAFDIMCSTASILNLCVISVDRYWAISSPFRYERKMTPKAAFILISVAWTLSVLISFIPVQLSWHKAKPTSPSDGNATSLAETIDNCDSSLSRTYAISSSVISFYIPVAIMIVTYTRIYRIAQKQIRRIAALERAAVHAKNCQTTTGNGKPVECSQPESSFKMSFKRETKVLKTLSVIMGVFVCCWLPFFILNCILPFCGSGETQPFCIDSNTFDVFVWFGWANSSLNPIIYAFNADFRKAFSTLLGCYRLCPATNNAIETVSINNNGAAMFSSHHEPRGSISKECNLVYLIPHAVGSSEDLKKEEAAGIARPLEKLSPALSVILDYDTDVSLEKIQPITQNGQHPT

Assay [3] shares this target. Put plainly: HTS Assay for Allosteric Agonists of the Human D1 Dopamine Receptor: Primary Screen for Potentiators (AID 488982). Also: 0% is about no effect. Put shortly: as §1
A short description of assay [4]: Validation screen for small molecules that induce genotoxicity in human embryonic kidney (HEK293T) cells expressing luciferase-tagged ELG1 (AID 493106). Also: potency is read from the fitted curve at half-maximal effect. The method, boiled down:
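ELG1-luciferase reporter readout (ONE-Glo, 30 min, room temperature) after 16 hr compound treatment at 37 °C of HEK293T cells at 2,000 per well. Rising luminescence flags genotoxic stress.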

The nature of assay [5]: qHTS for Inhibitors of Cell Surface uPA Generation: Validation Assay (AID 493164).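 Also: RAW 264.7 macrophage cells exposed to compound for 18 h; 0% is about no effect.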 The method, boiled down:
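ATP-Lite luminescence read-out: ATP remains high when uPA activity-dependent LF translocation into the cytoplasm is blocked. RAW 264.7 cells, 18 h compound exposure at 37 C; 7-point titration, 2.45 nM to 38.3 uM final.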

In assay [6] the target is Phosphoglycerate kinase, glycosomal (Trypanosoma brucei brucei) (UniProt P07378). Nature of the assay: qHTS Validation Assay to Find Inhibitors of Phosphoglycerate Kinase (AID 504547). Also: potency is read from the fitted curve at half-maximal effect. The method, boiled down:
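Luminescence end-point (Kinase-Glo Plus, 10 min) after a 60 min room-temperature coupled reaction. GAPDH at 100nM final supplies 1,3-BPG to PGK. Buffer: 100mM TEA pH 7.6, 5mM MgCl2, 0.01% Tween-20. Wells lacking PGK served as controls.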

The nature of assay [7]: qHTS for Inhibitors of ATXN expression: Validation of Cytotoxic Assay (AID 588349). Also: % is scaled to controls: 0 for no effect and ±100 for the full control effect. Put shortly: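 Cytotoxicity counter-screen: ATP-based luminescent viability (CellTiter Glo) after 72 hr exposure of HEK293 cells to a compound titration at 37 degrees C.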
In general terms: In qHTS, concentration-response curves come from the screen itself.

Assay [8] has as its target D(1A) dopamine receptor (Homo sapiens) (UniProt P21728). Put plainly: HTS Assay for Allosteric Agonists of the Human D1 Dopamine Receptor: Primary Screen for Antagonists (AID 488983).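 Also: calcium flux response to an EC80 dopamine challenge measured with no-wash dye; nearly all actives have a fitted effect of over 65% in size.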 Also: potency is read from the fitted curve at half-maximal effect. Put shortly: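 Calcium-flux read-out in inducible HEK293 T-REx cells expressing D1, dye-loaded 30–90 min at room temperature. Kinetic reads: 180 s after compound (agonist phase), then 180 s after an EC80 dopamine challenge.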

Assay [9] addresses ATPase family AAA domain-containing protein 5 (Homo sapiens) (UniProt Q96QE3). Put plainly: Validation screen for small molecules that inhibit ELG1-dependent DNA repair in human embryonic kidney (HEK293T) cells expressing luciferase-tagged ELG1 (AID 493107). Also: nearly all actives have a fitted effect of over 70% in size. Also: potency is read from the fitted curve at half-maximal effect. Put shortly:
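Luciferase read-out, ONE-Glo, 30 min at room temperature, follows 16 h co-exposure at 37 C of compound and the DNA-damaging agent 5-fluorouridine. Cells: HEK293T with ELG1-luciferase fusion, 2,000 per well, DMSO as vehicle.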

The target in assay [10] is Peptidyl-prolyl cis-trans isomerase NIMA-interacting 1 (Homo sapiens) (UniProt Q13526). Nature of the assay: qHTS Validation Assay to Find Inhibitors of Pin1 (AID 504536; active = well fitted inhibition curve with a large enough effect in the polarisation, with a control signal flat, not every such curve was filed as active; the % refers to the polarisation; also: potency is read from the fitted curve at half-maximal effect). The method, boiled down: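 Fluorescence polarization competition: compounds (titration) displace HiFluor-488-labeled Pin1-1b peptide from Pin1 (0.3 uM final) in pH 7.5 HEPES buffer with DTT, 10 min at room temperature; %Activity normalized to no-enzyme wells, curves fitted.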
Sequence of Peptidyl-prolyl cis-trans isomerase NIMA-interacting 1 (Homo sapiens) (Q13526 whole entry, looked up): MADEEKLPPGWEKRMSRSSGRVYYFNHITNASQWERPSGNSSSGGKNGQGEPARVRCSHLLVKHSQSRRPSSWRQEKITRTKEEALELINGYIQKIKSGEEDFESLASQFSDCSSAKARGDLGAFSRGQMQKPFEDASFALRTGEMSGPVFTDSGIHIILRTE

The target in assay [11] is phosphoglycerate mutase (Leishmania major) (UniProt Q4Q090). Nature of the assay: qHTS Validation Assay to Find Inhibitors of Phosphoglycerate Mutase (AID 504548).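 Also: end-point luminescence from Kinase-GloPlus after the PGAM reaction; series mostly up to about 58 µM; % is scaled to controls: 0 for no effect and ±100 for the full control effect.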 Particulars: Potency: inhibition qHTS. The method, boiled down: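 Inhibition of L. major PGAM was assessed by Kinase-GloPlus luminescence following a 45-minute room-temperature reaction with enzyme at 1.25nM final.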
Sequence of phosphoglycerate mutase (Leishmania major) (Q4Q090 1-553): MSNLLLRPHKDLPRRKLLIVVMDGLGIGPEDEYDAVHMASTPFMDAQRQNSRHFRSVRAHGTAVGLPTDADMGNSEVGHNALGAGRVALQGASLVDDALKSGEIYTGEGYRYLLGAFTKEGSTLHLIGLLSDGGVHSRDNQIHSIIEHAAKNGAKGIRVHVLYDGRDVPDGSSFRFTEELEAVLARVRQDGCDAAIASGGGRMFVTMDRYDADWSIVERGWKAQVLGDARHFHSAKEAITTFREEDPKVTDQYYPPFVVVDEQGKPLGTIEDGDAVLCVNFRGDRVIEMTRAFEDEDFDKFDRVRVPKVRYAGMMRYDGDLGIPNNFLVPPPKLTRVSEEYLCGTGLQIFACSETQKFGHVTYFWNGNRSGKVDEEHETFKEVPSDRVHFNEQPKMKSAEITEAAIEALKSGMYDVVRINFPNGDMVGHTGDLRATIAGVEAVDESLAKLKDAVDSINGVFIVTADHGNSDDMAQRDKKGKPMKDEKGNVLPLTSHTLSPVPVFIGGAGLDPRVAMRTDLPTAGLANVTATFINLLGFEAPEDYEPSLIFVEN

Assay [12] addresses Ubiquitin carboxyl-terminal hydrolase 1 (Homo sapiens) (UniProt O94782). Put plainly: Inhibitors of USP1/UAF1: Pilot qHTS (AID 504865). Also: nearly all actives have a fitted effect of over 35% in size. Also: potency is read from the fitted curve at half-maximal effect. Put shortly:
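USP1/UAF1 complex (1nM) preincubated with compound 15 min at room temperature, then Ub-Rho substrate (150nM final) added. Fluorescence read kinetically at 480/540 nm, 6 reads every 60 seconds. Buffer: 50mM HEPES pH 7.8, 0.5mM EDTA, 0.1 mg/ml BSA, 1mM TCEP, 0.01% Tween-20.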

Assay [13] has as its target Thyrotropin-releasing hormone receptor (Homo sapiens) (UniProt P34981). Put plainly: qHTS for Small Molecule Agonists and Allosteric Enhancers of Human TRH Receptor: Validation Screen for Agonists (AID 493127;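 active = calcium activation more than 3 SD above the typical response in the agonist read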;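 also: intracellular calcium rise by fluo-8 fluorescence before TRH EC20 addition; 0% is about no effect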). Conditions: TRH receptor agonist cell assay; at 2 µM; stronger effect = higher value. Put shortly: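 Compound-evoked intracellular calcium release in fluo-8-loaded TRHR cells, read kinetically on FDSS (Ex 480/Em 530, 1 s/cycle) after 23 nL pintool transfer. Agonist phase preceded 10 nM TRH EC20 addition.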

Assay [14] in a line: Nrf2 qHTS screen for inhibitors: Validation (AID 493153; active = well fitted inhibition curve with a large enough effect in the main read-out, with a control signal flat, not every such curve was filed as active). Conditions: Potency: luciferase luminescence; viability change: measured here: cytotoxicity max response. The method, boiled down:
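Concentration-response on A549 ARE_Fluc reporter cells exposed 18-24 h at 37 C, 5% CO2. Cytotoxicity read first by CellTiter-Fluor fluorescence (Ex 405/Em 525), then Nrf2 inhibition by BugLite luminescence after 15 min.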

The nature of assay [15]: Validation screen for small molecules that induce DNA re-replication in SW480 colon adenocarcinoma cells (AID 504364). Also: 0% is about no effect. The method, boiled down:
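Image-based DNA content read-out: Hoechst stain 40 min, total nuclear fluorescence intensity (ex 405 nm, em 500-530 nm) after 48 h compound exposure of 250 SW480 cells/well at 37 C, 5% CO2, versus DMSO vehicle.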

Records with an inconclusive call do not appear. Activity calls are given as the source filed them. Unless noted, calls follow the shape of the dose curve; as a rule, active = well fitted curve in the direction sought with a large enough effect; inconclusive = small, poorly fitted or top-dose-only effect, or another doubt; inactive = no such curve, though single readings can be large; an effect the other way counts as inactive or inconclusive.

Sequence of ATPase family AAA domain-containing protein 5 (Homo sapiens) (Q96QE3 whole entry, looked up, the tested form may be a part): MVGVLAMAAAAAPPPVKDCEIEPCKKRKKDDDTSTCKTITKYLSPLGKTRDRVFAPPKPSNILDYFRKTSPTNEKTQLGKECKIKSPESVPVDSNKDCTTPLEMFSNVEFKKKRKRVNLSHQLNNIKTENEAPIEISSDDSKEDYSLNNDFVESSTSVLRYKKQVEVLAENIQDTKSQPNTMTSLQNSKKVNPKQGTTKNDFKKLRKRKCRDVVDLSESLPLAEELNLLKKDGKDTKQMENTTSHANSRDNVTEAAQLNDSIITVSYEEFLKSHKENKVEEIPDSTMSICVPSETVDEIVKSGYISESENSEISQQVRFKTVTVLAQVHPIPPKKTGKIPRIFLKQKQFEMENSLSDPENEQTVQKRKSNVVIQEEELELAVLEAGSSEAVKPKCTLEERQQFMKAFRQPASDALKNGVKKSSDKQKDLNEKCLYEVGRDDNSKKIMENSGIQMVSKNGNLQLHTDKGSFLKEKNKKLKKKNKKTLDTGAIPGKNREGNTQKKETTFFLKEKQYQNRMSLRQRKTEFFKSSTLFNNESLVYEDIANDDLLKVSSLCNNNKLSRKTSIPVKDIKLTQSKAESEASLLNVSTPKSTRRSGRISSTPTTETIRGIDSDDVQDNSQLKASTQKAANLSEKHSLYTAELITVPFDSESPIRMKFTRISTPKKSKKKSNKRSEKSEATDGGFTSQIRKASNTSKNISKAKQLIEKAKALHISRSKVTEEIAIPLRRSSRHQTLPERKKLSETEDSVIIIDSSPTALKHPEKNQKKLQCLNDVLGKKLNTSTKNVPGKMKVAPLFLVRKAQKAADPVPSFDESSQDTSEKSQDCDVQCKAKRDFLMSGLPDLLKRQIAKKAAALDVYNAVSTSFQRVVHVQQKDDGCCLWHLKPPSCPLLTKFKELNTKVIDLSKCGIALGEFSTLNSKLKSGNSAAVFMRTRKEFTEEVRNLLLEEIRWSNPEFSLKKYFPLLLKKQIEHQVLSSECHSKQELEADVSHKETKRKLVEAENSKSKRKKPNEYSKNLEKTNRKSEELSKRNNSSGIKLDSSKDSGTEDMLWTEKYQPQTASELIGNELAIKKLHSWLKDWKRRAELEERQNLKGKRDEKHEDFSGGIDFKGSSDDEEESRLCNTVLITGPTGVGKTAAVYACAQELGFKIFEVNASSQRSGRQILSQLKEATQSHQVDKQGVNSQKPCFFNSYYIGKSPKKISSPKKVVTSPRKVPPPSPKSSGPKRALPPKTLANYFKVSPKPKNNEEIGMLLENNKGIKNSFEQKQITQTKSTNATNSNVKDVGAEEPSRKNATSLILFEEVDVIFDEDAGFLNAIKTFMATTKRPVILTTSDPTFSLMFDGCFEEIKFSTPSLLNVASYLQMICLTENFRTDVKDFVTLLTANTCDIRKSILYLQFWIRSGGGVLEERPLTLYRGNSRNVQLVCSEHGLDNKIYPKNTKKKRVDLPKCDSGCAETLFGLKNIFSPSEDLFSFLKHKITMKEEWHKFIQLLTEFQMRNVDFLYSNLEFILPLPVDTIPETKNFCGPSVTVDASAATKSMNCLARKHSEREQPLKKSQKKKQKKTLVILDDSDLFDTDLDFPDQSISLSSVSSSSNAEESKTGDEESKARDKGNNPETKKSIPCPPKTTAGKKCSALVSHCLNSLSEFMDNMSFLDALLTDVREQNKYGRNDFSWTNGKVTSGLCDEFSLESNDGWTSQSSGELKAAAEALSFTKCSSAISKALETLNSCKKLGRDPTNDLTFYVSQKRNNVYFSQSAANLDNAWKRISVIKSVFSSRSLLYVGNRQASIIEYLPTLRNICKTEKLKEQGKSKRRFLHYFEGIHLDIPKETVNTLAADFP
Sequence of Ubiquitin carboxyl-terminal hydrolase 1 (Homo sapiens) (O94782 whole entry, looked up): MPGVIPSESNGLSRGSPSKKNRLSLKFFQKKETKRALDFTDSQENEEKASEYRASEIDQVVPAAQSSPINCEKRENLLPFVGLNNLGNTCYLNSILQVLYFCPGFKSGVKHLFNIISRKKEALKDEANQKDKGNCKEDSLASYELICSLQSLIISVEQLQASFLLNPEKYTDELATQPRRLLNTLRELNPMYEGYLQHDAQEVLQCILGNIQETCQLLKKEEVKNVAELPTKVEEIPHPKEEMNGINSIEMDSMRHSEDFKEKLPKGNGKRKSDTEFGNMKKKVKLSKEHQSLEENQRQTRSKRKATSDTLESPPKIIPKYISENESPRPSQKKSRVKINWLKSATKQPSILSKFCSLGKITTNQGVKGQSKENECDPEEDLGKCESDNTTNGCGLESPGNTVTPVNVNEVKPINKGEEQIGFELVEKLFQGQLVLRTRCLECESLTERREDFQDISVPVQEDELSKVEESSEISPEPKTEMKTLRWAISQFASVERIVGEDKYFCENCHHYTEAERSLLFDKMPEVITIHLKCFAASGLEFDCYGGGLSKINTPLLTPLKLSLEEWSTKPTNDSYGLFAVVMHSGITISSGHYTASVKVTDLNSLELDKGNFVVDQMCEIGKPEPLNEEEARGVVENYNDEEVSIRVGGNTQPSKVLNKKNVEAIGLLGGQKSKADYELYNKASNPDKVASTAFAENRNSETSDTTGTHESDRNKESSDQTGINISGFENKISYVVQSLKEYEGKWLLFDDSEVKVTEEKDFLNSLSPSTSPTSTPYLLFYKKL
Sequence of Phosphoglycerate kinase, glycosomal (Trypanosoma brucei brucei) (P07378 whole entry, looked up): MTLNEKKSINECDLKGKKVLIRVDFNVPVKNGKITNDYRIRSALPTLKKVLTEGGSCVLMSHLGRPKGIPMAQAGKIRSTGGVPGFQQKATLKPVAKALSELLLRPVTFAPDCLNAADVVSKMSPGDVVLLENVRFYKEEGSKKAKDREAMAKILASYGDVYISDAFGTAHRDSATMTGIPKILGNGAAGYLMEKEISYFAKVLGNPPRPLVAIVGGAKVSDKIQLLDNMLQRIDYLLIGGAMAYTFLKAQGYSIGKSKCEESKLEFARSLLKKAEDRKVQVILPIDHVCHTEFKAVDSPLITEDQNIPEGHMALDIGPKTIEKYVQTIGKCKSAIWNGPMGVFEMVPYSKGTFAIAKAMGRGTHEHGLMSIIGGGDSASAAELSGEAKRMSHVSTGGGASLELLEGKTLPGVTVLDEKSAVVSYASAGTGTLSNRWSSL

On to `CCOC(=O)C1=C(C)NC(C)=C(C(=O)OCC)C1c1c(F)c(F)c(F)c(F)c1F`, for which the compound was called inactive in assay [1] and in [5]. Moreover, the Potency entry in assay [2], in assay [3], in [4], in [6] and in assay [7] was “inactive” in each case.
As for `Nc1ncnc2c1c(I)cn2[C@@H]1C[C@H](N)[C@@H](O)[C@H]1O`, the outcome in assay [1] and in assay [5] was inactive. Also, the Potency result in assay [3], in [8], in [4], in [10], in assay [6] and in [11] was “inactive” each time. Also, in assay [12], the Potency result was “inactive”. For the same compound, the Potency in assay [9] was 5.17 µM (active).
Regarding `CC(C)NCC(O)COc1cccc2ccccc12` (stereo unspecified), the result in assay [1] was inactive. The Potency result in assay [3], in assay [8], in [4], in assay [9], in [14] and in assay [15] was “inactive” throughout. The Potency entry in assay [10] and in assay [12] was “inactive” each time. In addition, the activation in assay [13] is 2.25% (inactive). Besides, the viability change in assay [14] is 6.42%.
Consider `O=C1/C(=C/c2ccsc2)CC/C1=C\c1cccs1`, for which the compound was classed as inactive in assay [1] and in [5]. Moreover, the Potency result in assay [3], in assay [8], in assay [14], in assay [10], in assay [6] and in assay [12] was “inactive” in each case. Moreover, the Potency entry in assay [7] is “inactive”. In addition, the Potency in [4] is 23.1 µM (active). The viability change in [14] was -8.76%.
As for `O=[N+]([O-])c1ccc2c(c1)S(=O)(=O)C=C2`, the compound was classed as inactive in assay [1] and in [5]. In addition, the Potency result in assay [3], in assay [8], in assay [4], in assay [10] and in [6] was “inactive” each time.
As for `CN1C2CC(OC(=O)[C@H](CO)c3ccccc3)CC1C1OC12` (stereo partly specified), the compound was called inactive in assay [1] and in [5]. Also, the Potency result in [3], in [8], in [4], in [9], in assay [14] and in assay [10] was “inactive” throughout. In addition, the Potency entry in [6] and in [7] was “inactive” throughout. Besides, the viability change in assay [14] is -8.53%.
In the case of `CCCCC#Cc1nc(NC)c2ncn([C@@H]3O[C@H](CO)[C@@H](O)[C@H]3O)c2n1`, the outcome in [1] and in assay [5] was inactive. Also, the Potency entry in [3], in assay [8], in assay [9], in [14], in assay [10] and in [6] was “inactive” each time. Moreover, the Potency result in [12] and in assay [7] was “inactive” each time. For the same compound, the viability change in [14] is 2.21%.
As for `CC(=O)/C=C1\C(=O)N(C)c2ccccc21`, the compound was classed as inactive in assay [1] and in [5]. Moreover, the Potency result in assay [3], in [4], in assay [10], in assay [6], in [11] and in assay [12] was “inactive” throughout. The Potency in [8] is 10 µM (active).
For `CO/N=C(\C(=O)N[C@@H]1C(=O)N2C(C(=O)O)=C(COC(C)=O)CS[C@H]12)c1csc(N)n1`, the result in assay [1] was inactive. The Potency result in assay [3], in assay [4], in assay [9], in assay [14], in assay [12] and in [7] was “inactive” throughout. Moreover, in assay [14], the viability change is -5.9%.
For the compound `Cn1ncc(S(=O)(=O)Cc2ccccc2)c(Br)c1=O`, in assay [1], the call was inactive. Also, the Potency result in assay [2], in [3], in assay [4], in assay [6] and in assay [11] was “inactive” throughout. Besides, the Potency in assay [12] was 12.6 µM (active).
With `CCc1c(C(=O)NCCc2ccc(N3CCCCC3)cc2)[nH]c2ccc(Cl)cc12`, the outcome in assay [1] and in assay [5] was inactive. For the same compound, the Potency result in [3], in assay [8], in assay [4], in assay [14], in [10] and in [6] was “inactive” in each case. In addition, the Potency result in assay [11], in assay [12] and in [7] was “inactive” in each case. The viability change in assay [14] is -7.76%.
On to `OCC1O[C@H]([S-])[C@H](O)[C@@H](O)[C@@H]1O.[Au+]` (stereo partly specified), for which the outcome in assay [1] and in [5] was inactive. Further, the Potency entry in [2], in assay [3], in assay [4], in assay [9], in [14] and in [11] was “inactive” each time. Further, the Potency result in [12] was “inactive”. The viability change in [14] was -19.1%. Moreover, the Potency was 4.26 µM (active) in assay [10] and 8.49 µM (active) in [6].
With `CC(C)CC(NP(=O)(O)O[C@@H]1O[C@@H](C)[C@H](O)[C@@H](O)[C@H]1O)C(=O)NC(Cc1c[nH]c2ccccc12)C(=O)O` (stereo partly specified), the compound was called inactive in [1] and in assay [5]. The Potency entry in assay [2], in [8], in [4], in [9], in assay [14] and in [10] was “inactive” each time. Besides, the Potency entry in [6], in assay [11], in [12] and in assay [7] was “inactive” throughout. For the same compound, in assay [14], the viability change was -0.0491%.
Regarding `COc1cc(SC)ccc1C(=O)N1CCC(Cc2ccccc2)CC1`, the compound was called inactive in assay [1] and in assay [5]. In addition, the Potency entry in assay [2], in assay [3], in assay [4], in assay [10], in assay [6] and in assay [11] was “inactive” each time. In assay [7], the Potency entry is “inactive”.
As to `CSc1nc(N)c2ncn([C@@H]3O[C@H](COP(=O)(O)OP(=O)(O)OP(=O)(O)O)[C@@H](O)[C@H]3O)c2n1`, the call in assay [1] and in assay [5] was inactive. Moreover, the Potency in [2] is 1.58 µM (active). In addition, the Potency entry in assay [4], in assay [14], in assay [6], in assay [11], in assay [12] and in assay [7] was “inactive” throughout. In addition, the viability change in [14] is -1.62%.
For `NC[C@H]1O[C@@H](n2cnc3c(N)ncnc32)[C@H](O)[C@@H]1O`, the call in assay [1] and in assay [5] was inactive. Also, the Potency entry in assay [2], in [3], in assay [4], in assay [9], in assay [14] and in [10] was “inactive” in each case. Moreover, the Potency entry in assay [6], in assay [11], in assay [12] and in assay [7] was “inactive” each time. Also, the viability change in [14] came to 9.27%.
In the case of `OC[C@H]1O[C@@H](n2cnc3c(Nc4ccccc4)ncnc32)[C@H](O)[C@@H]1O`, the call in assay [1] and in [5] was inactive. In addition, the Potency entry in assay [2], in assay [3], in assay [9], in assay [10], in assay [6] and in [12] was “inactive” throughout. Moreover, in assay [7], the Potency result was “inactive”. The Potency in [4] is 9.2 µM (active).
`CCN(CC)c1ncnc2c1ncn2[C@@H]1O[C@H](COP(=O)(O)OP(=O)(O)C(Br)(Br)P(=O)(O)O)[C@@H](O)[C@H]1O`: the call in assay [1] and in assay [5] was inactive. Besides, the Potency result in assay [3], in assay [4], in [14], in assay [6], in assay [11] and in [12] was “inactive” throughout. The Potency result in [7] is “inactive”. Besides, the viability change in [14] was -6.83%.
